Among the data in PubChem BioAssay AID493240 (Broad Institute, 2011) are outcome values, retold here.

Structures are written as SMILES. Out of some 1,300 compounds screened, about 270 (21%) were called active. The rule behind the calls is not given here. These entries were drawn from the full list. Results with a measured potency or affinity are listed apart.

The nature of the assay: cytotoxicity in parental SK-MEL-5 melanoma cells – cell-based, CellTiter-Glo, cherry-picked, set 3, orthogonal assay for MITF inhibitor project, dose response (AID 493240). The settings on record: SK-MEL-5 viability, ATP luminescence (CellTiter-Glo), 24 h; series mostly up to 35 µM. For orientation: Cellular ATP, detected with luciferase, serves as a proxy for viable cell number.
Consider `O=C(/C=C/c1ccc2c(c1)OCCO2)c1ccccc1`, for which the result was inactive.

As to `COc1cccc(/C=C/C(=O)c2ccc3c(c2)OCCO3)c1OC`, the result was inactive.

As for `O=C(Nc1nc2ccsc2c(=O)s1)C1CCC1`, the outcome was inactive.

Take `O=C(Nc1ccccc1Cl)c1cc(=O)c2ccccc2o1`: the outcome was inactive.

Turning to `Cc1ccc(-c2noc(CN3CCCCC3)n2)cc1`, the result was inactive.

As for `Cc1cc(C)c2c(N)c(C(=O)N/N=C/c3cccnc3)sc2n1`, the outcome was inactive.

Regarding `Cc1nc2ccc(NC(=O)c3ccco3)cc2nc1C`, the outcome was inactive.

With `COc1cccc(/C=N/NC(=O)c2cccs2)c1`, the result was inactive.

As for `CC1Cc2cc(-c3csc(N)n3)ccc2O1` (centres undefined), the outcome was inactive.

Take `CCCCOc1ccc(-c2ncc([N+](=O)[O-])cn2)cc1`: the outcome was inactive.

On to `COC(=O)CSC1=C(C#N)C(=O)NC(c2ccccc2)S1` (centres undefined), for which the result was inactive.

`COc1nc(NC2CCCCC2)nc(NC(C)(C)C)n1`: the outcome was inactive.

Turning to `Cc1ccc2nc(Cc3ccc(N)cc3)oc2c1`, the result was inactive.

With `Cc1nc(NC(=O)/C=C/c2ccccc2)n[nH]1`, the outcome was inactive.

Take `CCCc1ccc(-c2ccc(/C=C/C(=O)O)cc2)nc1`: the result was inactive.

In the case of `[2H]C(CCOS(N)(=O)=O)c1ccc(C(C)(C)C)cc1` (centres undefined), the result was inactive.

`CC(=O)N(C1CC(C)C(C#N)(C#N)C1(C#N)C#N)N(C)C` (centres undefined): the outcome was inactive.

Turning to `Cc1cccnc1NC(=O)NC(=O)c1ccc(C(C)(C)C)s1`, the result was inactive.

Take `O=C(CC(=O)c1ccccc1)Nc1ccccn1`: the result was inactive.

On to `COc1ccc(NC(=O)c2cc3ccccc3oc2=O)c(OC)c1`, for which the outcome was inactive.

Take `NNC(=O)Cn1c(SCc2ccccc2)nc2ccccc21`: the result was inactive.

For the compound `CCCCOc1ccc(-c2nnn(C(C)(C)C(=O)OC)n2)cc1`, the result was inactive.

As to `CCSc1nnc(NC(=O)C2CCCCC2)s1`, the result was inactive.

For the compound `COCc1cc(C)nc2sc(C(=O)Nc3ccc(OC)cc3)c(N)c12`, the outcome was inactive.

As to `CCN(CC)c1ccc(/C=N/NC(=O)c2cccc(S(=O)(=O)N3CCOCC3)c2)c(O)c1`, the result was inactive.

For the compound `O=C(N/N=C\c1ccc([N+](=O)[O-])o1)C1COc2ccccc2O1` (centres undefined), the outcome was inactive.

`Clc1ccc(-c2noc(CN3CCOCC3)n2)cc1`: the outcome was inactive.

`COc1ccc(-c2nc3n(c2C)Cc2ccccc2-3)cc1`: the outcome was inactive.

Consider `COc1ccc(-c2cc(-c3ccccc3)c(C#N)c(S(C)=O)n2)cc1` (centres undefined), for which the result was inactive.

On to `CC(C)(C)c1ccc(C(=O)Nc2sc3c(c2C(=O)O)CCC3)cc1`, for which the result was inactive.

For `Cc1ccc(-n2ncc3c(SCC(N)=O)ncnc32)cc1C`, the result was inactive.

Take `CC(/C=C1\SC(=O)N(CCCC(=O)O)C1=O)=C\c1ccccc1`: the outcome was inactive.

Take `Cc1cc(C)n(CCC(=O)N/N=C/c2c(O)ccc3ccccc23)n1`: the outcome was inactive.

Turning to `COc1ccc2nc(N3CCN(C(=O)c4ccc([N+](=O)[O-])o4)CC3)sc2c1`, the result was inactive.
